Results: the supplement of paper PMC4709259
Structures can show the parent of a compound that is named as a salt. ± gives the standard deviation.

How the values were obtained:
Jurkat [1] = assay: mean cell size (FSC-A) relative to DMSO control (fraction of control); higher = larger cells; conditions: 48 h
How it was run: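 Jurkat cells at 600 cells/µl were incubated for 1 h and then treated for 48h with the Enzo Screen-Well FDA Approved Drug Library v2.0 at 25µM, with DMSO at 0.9% (v/v) final. Compounds that reduced counts below 20% of controls were retested in 10-fold dilutions down to 25nM. Cell count and mean cell size, taken as forward scatter area, were measured by flow cytometry relative to solvent-only controls. Each plate carried 6-12 controls, and values are means of 3 biological replicates.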

Jurkat [2] = assay: cell count relative to DMSO control (fraction of control); higher = more cells (less growth inhibition); conditions: 48 h

Row | SMILES | mean cell size (Jurkat [1]) | cell count (Jurkat [2])
1 | CCOc1ccccc1OCCN[C@H](C)Cc1ccc(OC)c(S(N)(=O)=O)c1 [Tamsulosin·HCl] (concentration: 25 µM) | 0.988 ± 0.037 | 0.808 ± 0.079
2 | NC(N)=Nc1nc(CSCC/C(N)=N/S(N)(=O)=O)cs1 [Famotidine] (concentration: 25 µM) | 0.979 ± 0.035 | 1.19 ± 0.12
3 | Nc1nc2[nH]cc(CCc3ccc(C(=O)N[C@@H](CCC(=O)O)C(=O)O)cc3)c2c(=O)[nH]1 [Pemetrexed Disodium] (concentration: 2.5 µM) | 1.4 ± 0.058 | 0.247 ± 0.028
4 | CC1(C)S[C@@H]2[C@H](NC(=O)[C@H](N)c3ccc(O)cc3)C(=O)N2[C@H]1C(=O)O [Amoxicillin] (concentration: 25 µM) | 0.988 ± 0.012 | 0.866 ± 0.063
5 | CCCC(=O)Nc1ccc(OCC(O)CNC(C)C)c(C(C)=O)c1 (stereo not drawn) [Acebutolol·HCl] (concentration: 25 µM) | 1.04 ± 0.041 | 0.798 ± 0.17
6 | NC(=O)N[C@@H](CCC(=O)O)C(=O)O [Carglumic Acid] (concentration: 25 µM) | 0.936 ± 0.037 | 0.806 ± 0.1
7 | O=C1O[C@H]([C@@H](O)CO)C(O)=C1O [L-Ascorbic Acid] (concentration: 25 µM) | 1 ± 0.029 | 0.836 ± 0.068
8 | C#C[C@]1(O)CC[C@H]2[C@@H]3CCc4cc(O)ccc4[C@H]3CC[C@@]21C [Ethinyl Estradiol] (concentration: 25 µM) | 1.22 ± 0.075 | 0.263 ± 0.035
9 | Nc1ccc(S(N)(=O)=O)cc1 [Sulfanilamide] (concentration: 25 µM) | 0.925 ± 0.018 | 0.546 ± 0.18
10 | O=C1CN2Cc3c(ccc(Cl)c3Cl)N=C2N1 [Anagrelide] (concentration: 25 µM) | 1 ± 0.023 | 0.696 ± 0.12
11 | CCCNCC(O)COc1ccccc1C(=O)CCc1ccccc1 (stereo not drawn) [Propafenone·HCl] (concentration: 25 µM) | 1.06 ± 0.02 | 0.605 ± 0.13
12 | Cc1nnc(C(=O)NC(C)(C)c2nc(C(=O)NCc3ccc(F)cc3)c(O)c(=O)n2C)o1 [Raltegravir] (concentration: 25 µM) | 0.9483 ± 0.0067 | 0.569 ± 0.11
13 | COc1ccc(CC(C)NCC(O)c2ccc(O)c(NC=O)c2)cc1 (stereo not drawn) [Formoterol] (concentration: 25 µM) | 0.992 ± 0.033 | 0.808 ± 0.044
14 | NC[C@H]1O[C@H](O[C@H]2[C@H](O)[C@@H](O[C@H]3O[C@H](CO)[C@@H](O)[C@H](N)[C@H]3O)[C@H](N)C[C@@H]2N)[C@H](O)[C@@H](O)[C@@H]1O [Kanamycin Sulfate] (concentration: 25 µM) | 0.919 ± 0.013 | 1.06 ± 0.08
15 | COc1ccc(-c2ccc3cc(C(=O)O)ccc3c2)cc1C12CC3CC(CC(C3)C1)C2 [Adapalene] (concentration: 2.5 µM) | 1.1 ± 0.1 | 0.269 ± 0.081
16 | CCOC(=O)[C@H](CCc1ccccc1)N[C@H]1CCc2ccccc2N(CC(=O)O)C1=O [Benazepril·HCl] (concentration: 25 µM) | 0.965 ± 0.012 | 0.885 ± 0.035
17 | CC1(C)O[C@@H]2C[C@H]3[C@@H]4C[C@H](F)C5=CC(=O)CC[C@]5(C)[C@H]4[C@@H](O)C[C@]3(C)[C@]2(C(=O)CO)O1 [Flurandrenolide] (concentration: 25 µM) | 0.916 ± 0.035 | 0.638 ± 0.12
18 | CC(O)(P(=O)(O)O)P(=O)(O)O [Etidronate Disodium] (concentration: 25 µM) | 1 ± 0.052 | 0.595 ± 0.17
19 | CC[C@]1(O)C[C@@H]2CN(CCc3c([nH]c4ccccc34)[C@@](C(=O)OC)(c3cc4c(cc3OC)N(C)[C@H]3[C@@](O)(C(=O)OC)[C@H](OC(C)=O)[C@]5(CC)C=CCN6CC[C@]43[C@@H]65)C2)C1 [Vinblastine Sulfate] (concentration: 25 nM) | 0.971 ± 0.031 | 0.0701 ± 0.058
20 | COc1cc(C(=O)NCc2ccc(OCCN(C)C)cc2)cc(OC)c1OC [Trimethobenzamide·HCl] (concentration: 25 µM) | 0.9923 ± 0.0096 | 1.07 ± 0.057
21 | CC[C@H]1OC(=O)[C@H](C)[C@@H](O[C@H]2C[C@@](C)(OC)[C@@H](O)[C@H](C)O2)[C@H](C)[C@@H](O[C@@H]2O[C@H](C)C[C@H](N(C)C)[C@H]2O)[C@](C)(O)C[C@@H](C)CN(C)[C@H](C)[C@@H](O)[C@]1(C)O [Azithromycin] (concentration: 25 µM) | 0.948 ± 0.027 | 0.628 ± 0.078
22 | CO/N=C(\C(=O)N[C@@H]1C(=O)N2C(C(=O)O)=C(COC(C)=O)CS[C@H]12)c1csc(N)n1 [Cefotaxime Acid] (concentration: 25 µM) | 0.944 ± 0.025 | 0.957 ± 0.025
23 | CCCN[C@H]1CCc2nc(N)sc2C1 [Pramipexole Dihydrochloride Monohydrate] (concentration: 25 µM) | 1 ± 0.037 | 0.631 ± 0.011
24 | CCOC(=O)N1CCC(=C2c3ccc(Cl)cc3CCc3cccnc32)CC1 [Loratadine] (concentration: 25 µM) | 0.938 ± 0.034 | 0.367 ± 0.031
25 | CCN(CC)CCNC(=O)c1c(C)[nH]c(/C=C2\C(=O)Nc3ccc(F)cc32)c1C [Sunitinib Malate] (concentration: 250 nM) | 0.906 ± 0.031 | 0.861 ± 0.089

Row | SMILES | mean cell size (Jurkat [1]) | cell count (Jurkat [2])
26 | COCCCC/C(=N\OCCN)c1ccc(C(F)(F)F)cc1 [Fluvoxamine Maleate] (concentration: 25 µM) | 0.973 ± 0.046 | 0.866 ± 0.083
27 | Cc1cccc(Nc2ccncc2S(=O)(=O)NC(=O)NC(C)C)c1 [Torsemide] (concentration: 25 µM) | 1.01 ± 0.052 | 0.866 ± 0.042
28 | O=C1CCc2cc(OCCCCc3nnnn3C3CCCCC3)ccc2N1 [Cilostazol] (concentration: 25 µM) | 0.98 ± 0.044 | 0.819 ± 0.12
29 | NC(=O)Cc1cccc(C(=O)c2ccccc2)c1N [Nepafenac] (concentration: 25 µM) | 0.934 ± 0.019 | 0.727 ± 0.025
30 | CCCCCCCCc1ccc(CCC(N)(CO)CO)cc1 [Fingolimod] (concentration: 25 µM) | 1.03 ± 0.035 | 0.953 ± 0.12
31 | CC(C)c1c(C(=O)Nc2ccccc2)c(-c2ccccc2)c(-c2ccc(F)cc2)n1CC[C@@H](O)C[C@@H](O)CC(=O)O [Atorvastatin Calcium] (concentration: 25 µM) | 1.05 ± 0.028 | 0.552 ± 0.07
32 | CC(=O)/N=c1/sc(S(N)(=O)=O)nn1C [Methazolamide] (concentration: 25 µM) | 1.02 ± 0.035 | 0.925 ± 0.091
33 | CN1CCN(CCCN2c3ccccc3Sc3ccc(C(F)(F)F)cc32)CC1 [Trifluoperazine·HCl] (concentration: 2.5 µM) | 1.072 ± 0.01 | 0.776 ± 0.13
34 | Nc1ncn([C@H]2C[C@H](O)[C@@H](CO)O2)c(=O)n1 [Decitabine] (concentration: 2.5 µM) | 1 ± 0.018 | 0.363 ± 0.035
35 | CN(C)[C@@H]1C(=O)C(C(N)=O)=C(O)[C@@]2(O)C(=O)C3=C(O)c4c(O)ccc(Cl)c4[C@@H](O)[C@H]3C[C@@H]12 [Demeclocycline·HCl] (concentration: 25 µM) | 0.811 ± 0.028 | 0.219 ± 0.039
36 | Fc1ccc([C@@H]2CCNC[C@H]2COc2ccc3c(c2)OCO3)cc1 [Paroxetine·HCl] (concentration: 2.5 µM) | 1.01 ± 0.059 | 0.24 ± 0.057
37 | CC(=O)N(O)CCCCCNC(=O)CCC(=O)N(O)CCCCCNC(=O)CCC(=O)N(O)CCCCCN [Deferoxamine Mesylate] (concentration: 25 µM) | 1.09 ± 0.053 | 0.496 ± 0.062
38 | COc1cc(C)c(/C=C/C(C)=C/C=C/C(C)=C/C(=O)O)c(C)c1C [Acitretin] (concentration: 25 µM) | 0.883 ± 0.021 | 0.625 ± 0.11
39 | C#C[C@]1(O)CC[C@H]2[C@@H]3CCC4=Cc5oncc5C[C@]4(C)[C@H]3CC[C@@]21C [Danazol] (concentration: 25 µM) | 0.995 ± 0.026 | 0.92 ± 0.08
40 | Cc1onc(-c2ccccc2Cl)c1C(=O)N[C@@H]1C(=O)N2[C@@H]1SC(C)(C)[C@@H]2C(=O)O [Cloxacillin·Na] (concentration: 25 µM) | 0.99 ± 0.031 | 0.703 ± 0.056
41 | C[N+]1(C)[C@@H]2C[C@@H](OC(=O)C(O)(c3cccs3)c3cccs3)C[C@H]1[C@@H]1O[C@@H]12 [Tiotropium Bromide Monohydrate] (concentration: 25 µM) | 0.988 ± 0.036 | 0.68 ± 0.051
42 | CC(C)/N=c1\cc2n(-c3ccc(Cl)cc3)c3ccccc3nc-2cc1Nc1ccc(Cl)cc1 [Clofazimine] (concentration: 2.5 µM) | 0.952 ± 0.03 | 0.695 ± 0.066
43 | Cc1ccc(O)c([C@H](CCN(C(C)C)C(C)C)c2ccccc2)c1 [Tolterodine Tartrate] (concentration: 25 µM) | 0.935 ± 0.022 | 1.14 ± 0.059
44 | CN(C)CC[C@@H](c1ccc(Cl)cc1)c1ccccn1 [Dexchlorpheniramine Maleate] (concentration: 25 µM) | 0.964 ± 0.033 | 0.526 ± 0.17
45 | NS(=O)(=O)Cc1noc2ccccc12 [Zonisamide] (concentration: 25 µM) | 1 ± 0.05 | 0.561 ± 0.25
46 | C[C@@H](c1ncncc1F)[C@](O)(Cn1cncn1)c1ccc(F)cc1F [Voriconazole] (concentration: 25 µM) | 0.963 ± 0.043 | 0.682 ± 0.1
47 | CN(C)c1ccc(O)c2c1C[C@H]1C[C@H]3[C@H](N(C)C)C(=O)C(C(N)=O)=C(O)[C@@]3(O)C(=O)C1=C2O [Minocycline] (concentration: 2.5 µM) | 0.969 ± 0.027 | 0.894 ± 0.04
48 | Cc1nc(-c2ccc(OCC(C)C)c(C#N)c2)sc1C(=O)O [Febuxostat] (concentration: 25 µM) | 1 ± 0.024 | 0.592 ± 0.028
49 | C[C@]12C=CC(=O)N[C@@H]1CC[C@@H]1[C@@H]2CC[C@]2(C)[C@@H](C(=O)Nc3cc(C(F)(F)F)ccc3C(F)(F)F)CC[C@@H]12 [Dutasteride] (concentration: 25 µM) | 0.983 ± 0.052 | 0.636 ± 0.17
